From PubChem BioAssay (NCATS)
Results filed as inconclusive are left out. Calls of active or inactive are those of the source. Calls follow the shape of the dose curve; as a rule, active = well fitted curve in the direction sought with a large enough effect; inconclusive = small, poorly fitted or top-dose-only effect, or another doubt; inactive = no such curve, though single readings can be large; an effect the other way counts as inactive or inconclusive. Peptide text beside a SMILES is read from it. * marks the point of attachment. AMC = Cc1cc(=O)oc2cc(N*)ccc12; Cbz = O=C(OCc1ccccc1)*

Assays:
[1] = biological target: Cellular tumor antigen p53 (Homo sapiens) (UniProt P04637); test: Primary qHTS for small molecule compounds that upregulate eGFP-tagged delta133p53alpha (in N-terminal) cells. (AID 2060322); settings: NCI-H358 eGFP-delta133p53alpha fluorescence, 24 h; activation: active compounds read high;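 also: series mostly up to about 56 µM; 0% = DMSO vehicle and 100% = reference activator; nearly all actives have a fitted effect of over 75% in size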
Sequence of Cellular tumor antigen p53 (Homo sapiens) (P04637 whole entry, looked up): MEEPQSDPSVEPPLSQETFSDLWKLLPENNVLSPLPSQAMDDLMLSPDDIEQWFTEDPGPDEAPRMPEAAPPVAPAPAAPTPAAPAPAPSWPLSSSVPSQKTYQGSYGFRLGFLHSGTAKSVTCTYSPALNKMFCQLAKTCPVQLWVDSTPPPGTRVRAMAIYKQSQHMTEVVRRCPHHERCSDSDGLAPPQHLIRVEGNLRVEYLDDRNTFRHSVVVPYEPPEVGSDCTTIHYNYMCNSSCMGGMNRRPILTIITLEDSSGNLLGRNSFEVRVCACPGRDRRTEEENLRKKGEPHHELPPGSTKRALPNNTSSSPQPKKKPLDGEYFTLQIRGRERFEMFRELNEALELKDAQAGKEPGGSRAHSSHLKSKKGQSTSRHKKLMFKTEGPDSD
In short: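 NCI-H358 cells pre-induced 24 h with 10 ng/ml doxycycline to express N-terminal eGFP-delta133p53alpha, then dosed 24 h at 37C without doxycycline; fixed, Hoechst-stained, GFP intensity by laser scanning cytometry, normalized to DMSO (0%) and 57.5 uM 5-azacytidine (100%).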

[2] = biological target: Aldehyde dehydrogenase, mitochondrial (Homo sapiens) (UniProt P05091); test: qHTS for Inhibitors of the Aldehyde Dehydrogenase Family (ALDH2) Primary screen (AID 2061308);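 also: plate controls were vehicle for no effect and reference inhibitor for full effect; nearly all actives have a fitted effect of over 55% in size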
[3] = biological target: Retinaldehyde dehydrogenase 3 (Homo sapiens) (UniProt P47895); test: qHTS for Inhibitors of the Aldehyde Dehydrogenase Family (ALDH1A3) Primary screen (AID 2061315);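 also: plate controls were DMSO vehicle for no effect and reference inhibitor for full effect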

O=C(Nc1ccn[nH]1)c1c(F)cccc1F
inactive: activation [1] 12.3% | Potency [2] | Potency [3]

CC(=O)OC1C(O)CC2(C)C(CCC(C)C23Cc2c(O)cc(CO)c(C=O)c2O3)C1(C)C (configuration not stated)
inactive: activation [1] 6.87% | Potency [2] | Potency [3]

CCC/C=C/C(=O)O[C@H]1CC(C)(C)CC2[C@@]13[C@H](O)C[C@]1(C)[C@@]2(CCC2[C@@]4(C)CC[C@H](O[C@@H]5O[C@H](C(=O)O)[C@@H](O)[C@H](O[C@@H]6O[C@H](CO)[C@H](O)[C@H](O)[C@H]6O[C@@H]6O[C@@H](C)[C@H](O)[C@@H](O)[C@H]6O[C@@H]6OC[C@](O)(CO)[C@H]6O)[C@H]5O[C@@H]5O[C@H](CO)[C@H](O)[C@H](O)[C@H]5O)C(C)(C)C4CC[C@]21C)O[C@H]3O (some centres not stated)
inactive: activation [1] -12.5% | activity change, negative = inhibition [2] 11.6% [at 11.2 µM] | activity change, negative = inhibition [3] 11% [at 11.2 µM]

COc1cc(C)c(C(=O)OC2C(C)OC(OC3CCC(C)C4C3C=C(C)C3/C(C)=C\CC/C(C)=C/C5(C)C=C(C(=O)O)C(C)CC56OC(=O)/C(=C(\O)C34C)C6=O)C(O)C2O)c(OC)c1 (configuration not stated)
inactive: activation [1] 10.7% | Potency [2] | Potency [3]

CC1(O)CCCC2(C)C1CCC13CC(CO)C(CCC12)C3 (configuration not stated)
inactive: activation [1] 0% | Potency [2] | Potency [3]

COC(=O)CCC(=O)OC[C@]1(C)CCC[C@@]2(C)C3CC[C@]4(C)C=CC3(CCC12)C4 (some centres not stated)
inactive: activation [1] -8.4% | Potency [2] | Potency [3]

COC(=O)C[C@H]1C(C)(C)[C@H](OC(C)=O)C2CC3=C4CC(=O)O[C@@H](c5ccoc5)[C@]4(C)CCC3[C@@]1(C)C2=O (some centres not stated)
inactive: activation [1] 2.68% | Potency [2] | Potency [3]

C[C@@H]1O[C@@H](O[C@H]2[C@H](OC(=O)[C@]34CCC(C)(C)C[C@H]3C3=CCC5[C@@]6(C)CC[C@H](O[C@@H]7O[C@H](CO[C@@H]8OC[C@H](O)[C@H](O)[C@H]8O[C@@H]8OC[C@@H](O)[C@H](O)[C@H]8O)[C@@H](O)[C@H](O)[C@H]7O)C(C)(C)C6CC[C@@]5(C)[C@]3(C)C[C@H]4O)O[C@H](CO)[C@@H](O)[C@@H]2O)[C@H](O[C@@H]2O[C@H](CO)[C@@H](O)[C@H](O)[C@H]2O)[C@H](O)[C@H]1O[C@@H]1OC[C@@H](O)[C@H](O[C@@H]2OC[C@@H](O)[C@H](O)[C@H]2O)[C@H]1O (some centres not stated)
inactive: activation [1] -9.92% | activity change, negative = inhibition [2] 6.45% [at 11.2 µM] | activity change, negative = inhibition [3] 8.82% [at 11.2 µM]

O=C(Nc1nnc(-c2ccc3c(c2)OCCO3)o1)C1CCCCC1
inactive: activation [1] -8.33% | Potency [2] | Potency [3]

CCOc1ccc(-c2cc(NC(=O)c3c(F)cccc3F)c(C(=O)O)s2)cc1
inactive: activation [1] 15.7% | Potency [2] | Potency [3]

CC(=O)c1ccc(O[C@@H]2OC[C@@H](O)[C@H](O)[C@H]2O[C@]2(CO)O[C@H](CO)[C@@H](O)[C@@H]2O)c(O)c1
inactive: activation [1] -9.92% | Potency [2] | Potency [3]

CC(=O)OC1C(OC(=O)c2ccccc2)C2C(C)(C)CC(=O)CC2(C)C23CCC(C)(C2)C(O)CC13 (configuration not stated)
inactive: activation [1] -22.3% | Potency [2] | Potency [3]

C=C1CCC2C(C)(C)CC(O)CC2(C)C1CCC(C)CC(=O)O (configuration not stated)
inactive: activation [1] 2.68% | Potency [2] | Potency [3]

CC1(C)CC2C3=CCC4C5(C)CCC(OC6OC(C(=O)O)C(O)C(O)C6OC6OC(CO)C(O)C(O)C6OC6OC(CO)C(O)C(O)C6O)C(C)(CO)C5CCC4(C)C3(C)CCC2(C)C(OC2OCC(O)C(OC3OC(CO)C(O)C(O)C3O)C2O)C1O (configuration not stated)
inactive: activation [1] -18.3% | activity change, negative = inhibition [2] 5.84% [at 11.2 µM] | activity change, negative = inhibition [3] -21.1% [at 11.2 µM]

CC[C@H]1OC(=O)[C@H](C)[C@@H](O[C@H]2C[C@@](C)(OC)[C@@H](O)[C@H](C)O2)[C@H](C)[C@@H](O[C@H]2O[C@H](C)C[C@H](N(C)C)[C@H]2O)[C@](C)(O)C[C@@H](C)C(=O)[C@H](C)[C@@H](O)[C@]1(C)O
inactive: activation [1] 9.67% | Potency [2] | Potency [3]

C=CC(C)(O)CC/C=C(/C)COC(=O)C(C)C1CCC(C)(C=C)O1 (configuration not stated)
inactive: activation [1] 5.36% | Potency [2] | Potency [3]

COc1cc2c(c(OC)c1CC=C(C)C)C[C@H](c1ccc(O)c(CC=C(C)C)c1O)CO2
inactive: activation [1] -7.14% | Potency [2] | Potency [3]

CNc1cccc(CCOc2ccc3c(c2)CN(CC(F)(F)F)C(=O)[C@H](CC(=O)O)C3)n1
inactive: activation [1] 2.86% | Potency [2] | Potency [3]

CC(NC(=O)[C@H](Cc1ccccc1)NC(=O)OCc1ccccc1)C(=O)CF (some centres not stated)
inactive: activation [1] -5.67% | Potency [2] | Potency [3]

O=C(CO)[C@@H](O)[C@H](O[C@@H]1O[C@H](CO)[C@H](O)[C@H](O)[C@H]1O)[C@H](O)CO
inactive: activation [1] 28.3% | Potency [2] | Potency [3]

CC1(C)CCCC2(C)C=C(C(=O)O)C(O)CC12 (configuration not stated)
inactive: activation [1] -19.1% | Potency [2] | Potency [3]

CC1=C(C(=O)O)/C(=C\CO[C@@H]2O[C@H](CO)[C@@H](O)[C@H](O)[C@H]2O)C(OC(=O)/C=C/c2ccc(O)cc2)C1 (some centres not stated)
inactive: activation [1] -3.82% | Potency [2] | Potency [3]

CC[C@@H](C)[C@H](N)C(=O)N1Cc2ccccc2C1
inactive: activation [1] 3.82% | Potency [2] | Potency [3]

C=C(C)[C@@H]1CC[C@]2(C(=O)O)CC[C@]3(C)[C@H](CCC4[C@@]5(C)CCC(=O)C(C)(C)C5C(O)C[C@]43C)C12 (some centres not stated)
inactive: activation [1] 13% | Potency [2] | Potency [3]

CCCC(=O)C1(c2ccccc2)CCN(C(=O)[C@@H](Cc2ccc(OC)cc2)NC(=O)[C@@H](N)Cc2cncn2C)CC1
inactive: activation [1] 4.3% | Potency [2] | Potency [3]

C=CC1(C)C=C2CCC3C(C)(C)C(O[C@@H]4O[C@@H](CO)[C@H](O)[C@H]4O)CCC3(C)C2CC1O[C@@H]1O[C@H](C)[C@H](O)[C@H](O)[C@H]1O (some centres not stated)
inactive: activation [1] 0.763% | Potency [2] | Potency [3]

O=C(OC[C@H]1O[C@H](O[C@]2(CO)O[C@H](CO)[C@@H](O)[C@@H]2O)[C@H](O)[C@@H](O)[C@@H]1O)c1ccc(O)cc1
inactive: activation [1] -2.68% | Potency [2] | Potency [3]

C=C1CCC2[C@@](C)(C=O)CCC[C@]2(C)[C@H]1CC/C(C)=C/CO (some centres not stated)
inactive: activation [1] 18.3% | Potency [2] | Potency [3]

COc1cc2c(c(O)c1OC/C=C(\C)CC/C=C(/C)CCC=C(C)C)CN(C(CCC(=O)O)C(=O)O)C2=O (configuration not stated)
inactive: activation [1] -30.5% | Potency [2] | Potency [3]

Cc1cc(=O)oc2cc(NC(=O)[C@H](CCC(=O)O)NC(=O)[C@H](CC(C)C)NC(=O)[C@H](CC(C)C)NC(=O)OCc3ccccc3)ccc12 (Cbz-Leu-Leu-Glu-{AMC})
inactive: activation [1] 2.33% | Potency [2] | Potency [3]

CCOC(=O)C1(CCOc2ccccc2)CCN(Cc2ccc(O)c(Cl)c2)CC1
inactive: activation [1] 3.67% | Potency [2] | Potency [3]

CC1=C2CC(O)(C(C)(C)O)C(O[C@@H]3O[C@H](CO)[C@@H](O)[C@H](O)[C@H]3O)CC(C)C2CC1=O (some centres not stated)
inactive: activation [1] -3.05% | Potency [2] | Potency [3]

Cc1c(N2C(=O)c3ccc(C(=O)O)cc3C2=O)c(=O)n(-c2ccccc2)n1C
inactive: activation [1] -5% | Potency [2] | Potency [3]

C=C1CCCC2(C)CC3(OC)OC(=O)C(C)=C3CC12 (configuration not stated)
inactive: activation [1] 16.1% | Potency [2] | Potency [3]

C=C[C@@](C)(O)CC/C=C(\C)C(=O)O[C@@H]1[C@@H]2O[C@]2(C)[C@H]2[C@H](O[C@@H]3O[C@H](CO)[C@@H](O)[C@H](O)[C@H]3O)OC=C[C@@]12O
inactive: activation [1] -3.57% | Potency [2] | Potency [3]

CC(=O)OC[C@@]12[C@@H](OC(C)=O)C[C@@H](C)[C@](C)([C@@H]3C[C@H]4C=CO[C@H]4O3)[C@H]1CCC[C@]21CO1
inactive: activation [1] 0% | Potency [2] | Potency [3]

CCC(C)C(=O)O[C@H]1[C@H](O)[C@@]2(COC(C)=O)C(CC1(C)C)C1=CCC3[C@@]4(C)CC[C@H](O[C@@H]5O[C@H](C(=O)O)[C@@H](O)[C@H](O)[C@H]5O)[C@@](C)(CO)C4CC[C@@]3(C)[C@]1(C)C[C@@H]2O (some centres not stated)
inactive: activation [1] -0.893% | Potency [2] | Potency [3]

C=C[C@]1(C)C[C@H](O)[C@@H]2[C@H](OC(=O)[C@@H]2C)C1/C(C)=C/O[C@@H]1O[C@H](CO)[C@@H](O)[C@H](O)[C@H]1O (some centres not stated)
inactive: activation [1] -27.7% | Potency [2] | Potency [3]

COC1CC(OC2CCC3(C)C(=CCC4C3C(OC(C)=O)C(OC(=O)/C=C/c3ccccc3)C3(C)C(C(C)O)CCC43O)C2)OC(C)C1OC1CC(OC)C(OC2OC(C)C(OC3OC(CO)C(O)C(O)C3O)C(OC)C2O)C(C)O1 (configuration not stated)
inactive: activation [1] 2.29% | activity change, negative = inhibition [2] 13.8% [at 11.2 µM] | activity change, negative = inhibition [3] 9.46% [at 11.2 µM]

CC1CCC2(C(=O)O)CCC3(C)C(=CCC4C5(C)CCC(OC(=O)/C=C/c6ccccc6)C(C)(C)C5CCC43C)C2C1C (configuration not stated)
inactive: activation [1] -8.4% | Potency [2] | Potency [3]

CC1=C(C)C(=O)OC(C(C)C2C(O)CC3C4C5OC5C5(O)CC(OC6OC(CO)C(OC7OC(C)C(O)C(O)C7O)C(O)C6O)CC(O)C5(C)C4CCC32C)C1 (configuration not stated)
inactive: activation [1] -6.87% | Potency [2] | Potency [3]

C[C@]1(OC(=O)/C=C/c2ccc(O)cc2)C[C@@H](O)[C@]2(O)C=CO[C@@H](O[C@@H]3O[C@H](CO)[C@@H](O)[C@H](O)[C@H]3O)C12 (some centres not stated)
inactive: activation [1] 3.57% | Potency [2] | Potency [3]

COc1ccc([C@H]2Cc3cccc(O)c3C(=O)O2)cc1OC
inactive: activation [1] 6.87% | Potency [2] | Potency [3]

COc1ccc([C@H]2OC[C@H]3[C@@H]2CO[C@@H]3c2ccc(O[C@@H]3O[C@H](CO)C(O)[C@H](O)[C@H]3O)c(OC)c2)cc1OC (some centres not stated)
inactive: activation [1] -1.79% | Potency [2] | Potency [3]
